System: E18 rat cortical neuron-glia co-culture
Assay: fiber score / MBP score (myelination specific beyond OL differentiation) (ratio); higher = more myelination-specific MBP alignment
Conditions: 1 µM; treatment time: 8 days (DIV5-DIV13)
Method in brief: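 Primary E18 rat cortical co-cultures (papain-dissociated, 20,000 cells/well on poly-d-lysine/laminin 96-well plates) received library compounds at 1 or 5 µM in myelination medium from DIV5 to DIV13. Cells were fixed in 4 % paraformaldehyde and immunostained for MBP and Olig2 with DAPI, and four 10X fields per well in duplicate wells were analysed. The read-out is fiber score (continuous MBP fiber length per Olig2+ nucleus) divided by MBP score (thresholded MBP area × intensity per Olig2+ nucleus).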

Compared with `CN1CCN(c2c(F)cc3c(=O)c(C(=O)O)cn4c3c2SCC4)CC1` [Rufloxacin], `CC(=O)N1CCN(c2ccc(OCC3COC(Cn4ccnc4)(c4ccc(Cl)cc4Cl)O3)cc2)CC1` (stereo not drawn) [Ketoconazole] is lower in “fiber score / MBP score” value: 1.05 for the first, 0.468 for the second.

Going from `Cc1ccnc2c1NC(=O)c1cccnc1N2C1CC1` [Nevirapine] to `CN(C)CCC=C1c2ccccc2CCc2ccccc21` [Amitriptyline], the “fiber score / MBP score” value rises from 0.687 to 0.785.

Going from `O=C(O)COCCN1CCN(C(c2ccccc2)c2ccc(Cl)cc2)CC1` (stereo not drawn) [Cetirizine] to `CC1(C)S[C@@H]2[C@H](NC(=O)Cc3ccccc3)C(=O)N2[C@H]1C(=O)O` [Penicillin G], the “fiber score / MBP score” value falls from 0.908 to 0.898.

Going from `Cc1cccc(Nc2ccncc2S(=O)(=O)NC(=O)NC(C)C)c1` [Torsemide] to `NS(=O)(=O)c1cc2c(cc1Cl)N=CNS2(=O)=O` [Chlorothiazide], the “fiber score / MBP score” value rises from 0.837 to 1.05.

First: Cc1ncc([N+](=O)[O-])n1CCO [Metronidazole]
Second: CO[C@@]1(NC(=O)Cc2cccs2)C(=O)N2C(C(=O)O)=C(COC(N)=O)CS[C@@H]21 [Cefoxitin]
The “fiber score / MBP score” value of the first is lower: 0.862 for the first, 0.901 for the second.

Compared with `CC(=O)[C@H]1CC[C@H]2[C@@H]3CCC4=CC(=O)CC[C@]4(C)[C@H]3CC[C@]12C` [Progesterone], `C[C@]12CCC(=O)C=C1CC[C@@H]1[C@@H]2C(=O)C[C@@]2(C)[C@H]1CC[C@]2(O)C(=O)CO` [Cortisone] is higher in “fiber score / MBP score” value: 0.688 for the first, 0.752 for the second.

With `C#C[C@]1(OC(C)=O)CC[C@H]2[C@@H]3CCC4=CC(=O)CC[C@@H]4[C@H]3CC[C@@]21C` [Norethisterone acetate] the “fiber score / MBP score” value was 0.907.

Source: the supplement of paper PMC4840960
